± gives the standard deviation.
tested on: OVCAR-3-derived ovarian cancer stem-like cells (spheroids); assay: cell growth relative to untreated control; higher = more growth (less inhibition); conditions: 2.29 µM; 96 h
How it was run: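 Stem-like cells derived from OVCAR-3 spheroids were dissociated with trypsin and seeded at 50,000 cells/mL in stem cell medium in ultra-low attachment 96-well plates, then preincubated for 24 h. Each compound was added at 2.29 uM to 4 replicate wells and left for 96 h at 37°C, 5% CO2. Viability came from TOX8 resazurin fluorescence (ex 560/em 590 nm) read after 4 h. Percent growth was expressed relative to untreated wells, after blank subtraction and removal of outliers by the Grubbs test.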

| SMILES | cell growth |
| --- | --- |
| S=C=NCc1ccccc1 | 109 ± 28% |
| CC[C@](C)(O)C(=O)O[C@H]1C(=O)O[C@@H]2C[C@H]3C(C)=C[C@H](O)[C@@H](O)[C@]3(C)[C@H]3[C@@]4(O)OC[C@]32[C@@H]1[C@@H](C)[C@H]4O | 138 ± 54% |
| CCOC(OC1=C(C#N)CCC1)C(C)[Se]c1ccccc1 (configuration not stated) | 147 ± 33% |
| COc1cc([C@@H]2c3cc4c(c(O)c3C[C@H]3COC(=O)[C@@H]32)OCO4)cc(OC)c1O | 20.4 ± 5.8% |
| CO[C@H]1[C@@H](O)[C@@H](C)O[C@H](O[C@H]2[C@H](Oc3cccc4c(O)c5c(=O)oc6ccc(C)c7c(=O)oc(c34)c5c67)O[C@H](C)[C@H](O)[C@@H]2O)[C@@H]1O | 67.4 ± 17% |
| O=C1C=C2C=CC3CC2(O1)C1CCCCN31 (configuration not stated) | 49.8 ± 9.5% |
| COC1=C(C)C(=O)C2=C(C1=O)C(CO)N1C(C#N)C3CC4C(C1C2N1CCOC41)N3C (configuration not stated) | 14.9 ± 4.6% |
| COc1cc2c(cc1O)N=CC1CCC(O)N1C2=O (configuration not stated) | 93.8 ± 20% |
| C[C@H]1CCC/C=C/[C@@H]2C[C@H](O)C[C@H]2[C@H](O)/C=C/C(=O)O1 | 15 ± 2.5% |
| COC1CC(O[C@H]2CC[C@]3(C=O)[C@H]4CC[C@]5(C)[C@@H](C6=CC(=O)OC6)CC[C@]5(O)[C@@H]4CC[C@]3(O)C2)OC(C)C1O (some centres not stated) | 52.2 ± 16% |
| C/C(=N\N=C(/[Se])N1CC2CCC(CC2)C1)c1ccccn1 | 7.7 ± 2.4% |
| COC1CC(CC2CCC(C)C(C(C)C(=O)O)O2)OC2(OC(C)(C3CCC(C)(C4OC(C5OC(O)(CO)C(C)CC5C)CC4C)O3)CC2C)C1C (configuration not stated) | 64.5 ± 48% |
| CC1Oc2cc3c(-c4c(O)cc(O)c5c(O)c6c(cc45)OC(C)C(C)C6=O)c(O)cc(O)c3c(O)c2C(=O)C1C (configuration not stated) | 23.8 ± 48% |
| Cc1cc(N(CCOS(C)(=O)=O)CCOS(C)(=O)=O)ccc1C=Nc1ccc(-c2csc(-c3ccccc3)n2)c(Cl)c1 | 97.7 ± 47% |
| O=[Se](O)O.[Na+] | 112 ± 29% |
| COC1C(C)OC(OC2CC(C)(O)Cc3cc4c(c(O)c32)C(=O)c2c(O)cc3c(c2C4=O)OC2OC3(C)C(O)C(N(C)C)C2O)C(OC)C1(C)OC (configuration not stated) | 8.5 ± 3.2% |

| SMILES | cell growth |
| --- | --- |
| C[Si](C)(CN)CN.[Cl][Pt][Cl] | 137 ± 53% |
| CC(=O)[O][Sn]([CH2]c1ccccc1)([CH2]c1ccccc1)[CH2]c1ccccc1 | 112 ± 25% |
| CN(C)C(=S)SSC(=S)N(C)C | 103 ± 17% |
| Cc1cc(N(CCCl)CCCl)ccc1/C=N/NC(=O)Cc1cc(=O)oc2cc(O)ccc12 | 113 ± 53% |
| O=c1[nH]c2ccccc2n1C1CCN(CCCC(c2ccc(F)cc2)c2ccc(F)cc2)CC1 | 90.6 ± 41% |
| COc1ccc(O)c2c(=O)c3c(OC)cc4c(c3oc12)[C@@H]1C=CO[C@@H]1O4 | 90.1 ± 25% |
| O=C1N[C@@H]2C(=C[C@H](O)[C@@H](O)[C@H]2O)c2cc3c(cc21)OCO3 | 31.7 ± 7.1% |
| CO[C@H]1Nc2c(ccc(C)c2O)C(=O)N2C=C(/C=C/C(N)=O)C[C@@H]12 | 12.8 ± 2.4% |
| O=C1N[C@@H]2C(=C[C@H](O)[C@@H](O)[C@H]2O)c2cc3c(c(O)c21)OCO3 | 111 ± 17% |
| NCCCNCCSP(=O)(O)O | 99.4 ± 12% |
| CC(C)C[C@H]1C(=O)N2CCC[C@H]2[C@]2(O)O[C@](NC(=O)[C@@H]3C=C4c5cccc6[nH]c(Br)c(c56)C[C@H]4N(C)C3)(C(C)C)C(=O)N12 | 90.6 ± 6.8% |
| CC12C(=O)OC(=O)C1(C)C1CCC2O1 (configuration not stated) | 91 ± 14% |
| C=Cc1cc(OC)c2c(c1)c(=O)oc1c2cc(OC)c2c(O)ccc(C3OC(C)C(O)C(C)(O)C3O)c21 (configuration not stated) | 8.6 ± 6% |
| O=C1OC(c2ccccc2)=N/C1=C\c1ccc(N(CCCl)CCCl)cc1 | 64.5 ± 12% |
| CCC[CH2][Pb]([Cl])([CH2]CCC)[CH2]CCC | 5.1 ± 5.5% |
| C/C1=C\[C@H](C)C[C@H](C)OC(=O)CC(c2ccc(O)cc2)NC(=O)[C@@H](Cc2c(Br)[nH]c3ccccc23)N(C)C(=O)[C@H](C)NC(=O)[C@@H](C)C1 (some centres not stated) | 25 ± 5.7% |
